Results filed as inconclusive are left out. The source made the active and inactive calls. Unless noted, calls come from the whole dose curve; as a rule, active = well fitted curve in the direction sought with a large enough effect in the repeat runs; inconclusive = weak or mixed curves; inactive = no such curve, though single readings can be large; an effect the other way counts as inactive or inconclusive.
Tests used:
[1] = target: Thyrotropin receptor (Homo sapiens) (UniProt P16473); experiment: qHTS assay to identify small molecule antagonists of the thyroid stimulating hormone receptor (TSHR) signaling pathway (AID 1259385; calls by dose curve; note: nearly all actives have a fitted effect of over 20% in size)
Procedure, shortened: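 TSHR-HEK293 cells were plated and held 18 h at 37C/5% CO2, then given compound plus Ro20-1724 and stimulated with TSH at 1.5 ng/mL final. After 30 min at room temperature, cAMP was detected with cAMP-d2/anti-cAMP-cryptate (1 h) by fluorescence.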

[2] = qHTS assay to identify small molecule agonists of the estrogen receptor alpha (ER-alpha) signaling pathway in the presence of an antagonist - cell viability counter screen (AID 1259386);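 note: series mostly up to about 92 µM; cells exposed to compounds for 22 h at 37 °C before the viability read; nearly all actives have a fitted effect of over 30% in size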
Procedure, shortened: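 Read-out: CellTiter-Fluor fluorescence after 1hr reagent incubation, measured in the same wells as the luciferase readout. VM7Luc4E2 cells were exposed to 15 compound concentrations with 10.0nM ICI-182,780 for 22hr at 37C.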

[3] = target: Progesterone receptor (Homo sapiens) (UniProt P06401); experiment: qHTS assay to identify small molecule agonists of the progesterone receptor (PR) signaling pathway (AID 1346784; calls by dose curve; note: nearly all actives have a fitted effect of over 30% in size)
Procedure, shortened: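 Agonist mode, quantitative HTS format in a HEK 293T line expressing a UAS-controlled beta-lactamase reporter; 16 hr compound exposure at 37C in 2% charcoal-stripped FBS, then LiveBLAzer B/G FRET fluorescence.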

[4] = target: Progesterone receptor (Homo sapiens) (UniProt P06401); experiment: qHTS assay to identify small molecule antagonists of the progesterone receptor (PR) signaling pathway (AID 1346795; active = well fitted inhibition curve with a large enough effect in the signal ratio in the repeat runs, not every such curve was filed as active; the % refers to the signal ratio)
Procedure, shortened: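 HEK293T PR-UAS-bla reporter cells in charcoal-stripped serum (2%) received compound after a 6 hr settling period, followed by R5020 agonist at 1 nM final; 16 hr incubation preceded the FRET substrate step and fluorescence measurement.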

[5] = qHTS assay to identify small molecule antagonists of the progesterone receptor (PR) signaling pathway - cell viability counter screen (AID 1346798); note: series mostly up to about 92 µM; nearly all actives have a fitted effect of over 50% in size
Procedure, shortened: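 Same-well multiplex: after 16 hr at 37C with compound and R5020 stimulation, HEK293T cells carrying a UAS-bla reporter received LiveBLAzer substrate (2 hr RT), then CellTiter-Glo (30 min RT) for luminescent viability.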

[6] = qHTS assay to identify small molecule antagonists of the TGF-beta/Smad signaling pathway - cell viability counter screen (AID 1346824); note: nearly all actives have a fitted effect of over 50% in size
Procedure, shortened: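 SBE-bla HEK 293T cells were plated overnight at 37 C, then given compounds in DMSO plus TGF-beta1 (added as 0.25 ng/mL solution) for 5 hr. After the bla read, CellTiter-Glo was added to the same wells and luminescence read after 30 min at room temperature.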

[7] = qHTS assay to identify small molecule agonists of the TGF-beta/Smad signaling pathway - cell viability counter screen (AID 1346829); note: top concentration of the series differs between compounds; nearly all actives have a fitted effect of over 45% in size
Procedure, shortened: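 CellTiter-Glo luminescence readout; SBE-bla HEK 293T cells, overnight plating, compound 5 hr at 37 C/5% CO2, then bla substrate 2 hr RT, then CellTiter-Glo 30 min RT.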

[8] = qHTS assay to identify small molecule agonists of the TGF-beta/Smad signaling pathway (AID 1346859; active = well fitted activation curve with a large enough effect in the signal ratio in the repeat runs, not every such curve was filed as active; the % refers to the signal ratio; note: series mostly up to about 77 µM)
Procedure, shortened: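 Smad-responsive beta-lactamase reporter cells (HEK 293T) received compounds from DMSO stocks after overnight attachment, were incubated 5 hr, then treated 2 hr with FRET substrate before dual-emission fluorescence measurement (405 nm excitation).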

[9] = Human pregnane X receptor (PXR) small molecule agonists, qHTS cell viability counter screen (AID 1346977); note: nearly all actives have a fitted effect of over 50% in size
Procedure, shortened: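 Measures live-cell protease fluorescence (CellTiter-Fluor) in PXR-Luc HepG2 cells treated 24hr with compounds at 37C. Cells had 5hr to attach before pin transfer of DMSO solutions.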

[10] = Caspase-3/7 induction in HepG2 cells by small molecules, qHTS assay (AID 1346978); note: nearly all actives have a fitted effect of over 15% in size
Procedure, shortened: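 Wild-type HepG2 cells (2,000/well) were settled 5 h at 37 C, 5% CO2, then exposed to compounds in DMSO for 17 h. Caspase-3/7 activity was read by luminescence 30 min after adding Caspase-Glo 3/7 reagent at room temperature.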

[11] = Caspase-3/7 induction in CHO-K1 cells by small molecules, qHTS cell viability counter screen (AID 1346979); note: nearly all actives have a fitted effect of over 35% in size
Procedure, shortened: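 In the same wells as the caspase read, viability of compound-treated wild-type CHO-K1 cells was assessed using CellTiter-Fluor, added after 16hr at 37C and measured by fluorescence following 1hr further incubation.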

[12] = Caspase-3/7 induction in CHO-K1 cells by small molecules, qHTS assay (AID 1346980); note: nearly all actives have a fitted effect of over 15% in size
Procedure, shortened: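 Wild-type cells were seeded at 1,500 per well and settled 5 hr at 37 C, 5% CO2, then exposed to DMSO-dissolved compounds for 17 hr. Caspase-Glo 3/7 reagent was added, and luminescence was read after 30min at room temperature.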

[13] = Caspase-3/7 induction in HepG2 cells by small molecules, qHTS cell viability counter screen (AID 1346981); note: series mostly up to about 92 µM; nearly all actives have a fitted effect of over 30% in size
Procedure, shortened: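 Fluorescence read-out of live-cell protease activity (CellTiter-Fluor) after 1 hr with reagent. This was measured in the same wells as the caspase-3/7 luminescence, on HepG2 cells exposed to DMSO-dissolved compounds for 16 hr at 37 C.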

[14] = target: Nuclear receptor subfamily 1 group I member 2 (Homo sapiens) (UniProt O75469); experiment: Human pregnane X receptor (PXR) small molecule agonists, qHTS assay (AID 1346982); note: nearly all actives have a fitted effect of over 35% in size
Procedure, shortened: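 HepG2 PXR-Luc reporter line, 5% charcoal-stripped FBS; 5 hr pre-incubation, compound (DMSO) 24 hr at 37 C/5% CO2; ONE-Glo 30 min RT; luminescence read-out.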

[15] = target: Thyrotropin-releasing hormone receptor (Homo sapiens) (UniProt P34981); experiment: qHTS assay to identify small molecule antagonists of the thyrotropin-releasing hormone receptor (TRHR) signaling pathway (AID 1346877; active = well fitted inhibition curve with a large enough effect in the repeat runs, not every such curve was filed as active; note: series mostly up to about 51 µM)
Procedure, shortened: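 HEK293/TRHR cells, 18 h, 37 °C; Ca2+ dye 2 h; cpd 5 min RT; TRH 1 nM final; fluorescence read 3 min, 1 s intervals; 15 concs, triplicate.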

[16] = target: Thyrotropin-releasing hormone receptor (Homo sapiens) (UniProt P34981); experiment: qHTS assay to identify small molecule agonists of the thyrotropin-releasing hormone receptor (TRHR) signaling pathway (AID 1346891; calls by dose curve;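 note: HEK293 cells expressing TRHR with calcium dye readout; series mostly up to about 58 µM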)
Procedure, shortened: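 Agonist-mode calcium mobilisation screen: TRHR-transfected HEK293 cells cultured overnight (18 h), dye-loaded for 2 h at 37 °C, exposed to compounds, and monitored by fluorescence for 3 min.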

[17] = qHTS assay to identify small molecule agonists of the progesterone receptor (PR) signaling pathway - cell viability counter screen (AID 1346799; calls by dose curve; note: nearly all actives have a fitted effect of over 45% in size)
Procedure, shortened: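 Counter screen for cytotoxicity: compound-treated PR-UAS-bla HEK293T cells (16 hr, 37C, 5% CO2) were assayed with CellTiter-Glo, luminescence measured after 30 min at room temperature.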

[18] = target: Nuclear receptor subfamily 1 group I member 2 (Rattus norvegicus) (UniProt Q9R1A7); experiment: Rat pregnane X receptor (rPXR) activation by small molecules, qHTS assay (AID 1346983); details: rPXR luciferase reporter cells, One-Glo luminescence, 24 h; max activation: hits give high values; note: nearly all actives have a fitted effect of over 20% in size
Procedure, shortened: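 Cell-based rPXR luciferase reporter assay, 2,000 cells per well, rested 5hr at 37 C before compound addition in DMSO, then 24 hr at 37 C. One-Glo reagent was added and luminescence read after 30 min at room temperature.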

[19] = target: Nuclear receptor subfamily 1 group I member 2 (Homo sapiens) (UniProt O75469); experiment: CYP3A4 induction through human pregnane X receptor (PXR) by small molecules, qHTS assay (AID 1346984); note: nearly all actives have a fitted effect of over 40% in size
Procedure, shortened: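 HepG2-derived DPX-2 line carrying PXR plus a CYP3A4-promoter luciferase reporter; cells plated 5 hr, compound-exposed 24 hr at 37C. CYP3A4 activity probed with 3uM (final) Luciferin-IPA for 3hr, then luciferase read after One-Glo.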

[20] = target: Nuclear receptor subfamily 1 group I member 2 (Homo sapiens) (UniProt O75469); experiment: Human pregnane X receptor (PXR) activation by small molecules, qHTS assay (AID 1346985); note: nearly all actives have a fitted effect of over 40% in size
Procedure, shortened: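 DPX-2 cells (HepG2 co-transfected with a PXR response element and a CYP3A4-promoter luciferase construct) were seeded at 2,000 per well, rested 5 hr at 37C, then exposed to DMSO-dissolved compounds for 24 hr. Activation was read as luciferase luminescence.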
% is set by controls: 0 for no effect and ±100 for the full control effect.

Sequence of Thyrotropin receptor (Homo sapiens) (P16473 whole entry, looked up): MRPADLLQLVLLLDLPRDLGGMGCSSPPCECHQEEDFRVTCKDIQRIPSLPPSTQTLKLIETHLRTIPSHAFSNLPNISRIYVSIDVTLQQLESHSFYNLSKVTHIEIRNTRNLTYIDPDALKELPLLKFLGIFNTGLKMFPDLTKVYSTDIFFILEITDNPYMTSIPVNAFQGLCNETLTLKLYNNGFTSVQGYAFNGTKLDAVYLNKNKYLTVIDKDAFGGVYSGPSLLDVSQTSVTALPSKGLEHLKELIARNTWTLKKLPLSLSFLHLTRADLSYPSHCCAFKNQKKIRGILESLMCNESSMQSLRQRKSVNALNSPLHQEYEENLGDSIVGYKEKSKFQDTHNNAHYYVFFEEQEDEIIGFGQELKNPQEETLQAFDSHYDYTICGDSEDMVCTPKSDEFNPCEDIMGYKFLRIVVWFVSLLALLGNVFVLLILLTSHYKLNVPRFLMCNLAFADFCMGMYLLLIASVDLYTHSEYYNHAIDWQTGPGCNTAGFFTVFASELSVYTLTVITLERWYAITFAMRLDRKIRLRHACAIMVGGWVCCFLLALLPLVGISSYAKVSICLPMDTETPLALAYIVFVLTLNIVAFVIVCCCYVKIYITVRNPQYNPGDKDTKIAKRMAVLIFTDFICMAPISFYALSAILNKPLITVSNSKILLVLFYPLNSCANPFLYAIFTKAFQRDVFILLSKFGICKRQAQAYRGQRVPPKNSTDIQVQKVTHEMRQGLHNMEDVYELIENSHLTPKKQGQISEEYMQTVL
Sequence of Thyrotropin-releasing hormone receptor (Homo sapiens) (P34981 whole entry, looked up): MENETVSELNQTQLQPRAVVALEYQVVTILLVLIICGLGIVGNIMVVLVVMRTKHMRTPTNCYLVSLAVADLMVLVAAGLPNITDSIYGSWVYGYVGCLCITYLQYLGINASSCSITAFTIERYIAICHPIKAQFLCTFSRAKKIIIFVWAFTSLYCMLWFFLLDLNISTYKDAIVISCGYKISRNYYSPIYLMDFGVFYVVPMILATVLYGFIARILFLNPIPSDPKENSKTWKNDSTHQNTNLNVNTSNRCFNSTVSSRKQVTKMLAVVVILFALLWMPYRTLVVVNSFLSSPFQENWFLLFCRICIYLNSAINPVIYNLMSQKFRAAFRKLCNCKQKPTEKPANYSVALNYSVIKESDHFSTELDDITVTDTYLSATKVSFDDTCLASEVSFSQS
Sequence of Progesterone receptor (Homo sapiens) (P06401 whole entry, looked up): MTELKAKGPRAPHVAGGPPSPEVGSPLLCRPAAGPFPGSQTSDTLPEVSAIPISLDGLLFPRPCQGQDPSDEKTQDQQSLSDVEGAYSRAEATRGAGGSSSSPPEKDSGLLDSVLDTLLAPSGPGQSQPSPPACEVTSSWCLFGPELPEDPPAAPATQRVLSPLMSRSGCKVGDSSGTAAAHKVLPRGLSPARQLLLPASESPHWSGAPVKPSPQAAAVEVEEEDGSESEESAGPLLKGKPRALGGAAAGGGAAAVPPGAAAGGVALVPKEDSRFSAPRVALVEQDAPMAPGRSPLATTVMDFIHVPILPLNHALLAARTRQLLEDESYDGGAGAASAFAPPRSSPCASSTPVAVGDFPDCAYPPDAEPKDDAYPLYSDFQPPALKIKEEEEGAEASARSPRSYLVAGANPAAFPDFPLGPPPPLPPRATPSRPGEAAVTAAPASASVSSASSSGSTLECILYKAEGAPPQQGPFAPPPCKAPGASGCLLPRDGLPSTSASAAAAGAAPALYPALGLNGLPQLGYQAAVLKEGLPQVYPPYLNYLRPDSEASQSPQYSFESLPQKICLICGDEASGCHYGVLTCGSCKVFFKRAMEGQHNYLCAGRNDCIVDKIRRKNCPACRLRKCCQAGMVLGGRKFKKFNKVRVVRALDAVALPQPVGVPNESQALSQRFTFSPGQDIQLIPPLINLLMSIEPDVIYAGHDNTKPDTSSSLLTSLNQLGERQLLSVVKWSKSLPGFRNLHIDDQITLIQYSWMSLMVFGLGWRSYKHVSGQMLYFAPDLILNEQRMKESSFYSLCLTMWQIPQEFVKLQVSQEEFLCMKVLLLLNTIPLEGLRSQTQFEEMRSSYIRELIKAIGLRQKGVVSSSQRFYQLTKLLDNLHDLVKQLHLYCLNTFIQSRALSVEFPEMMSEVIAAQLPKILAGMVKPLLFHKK
Sequence of Nuclear receptor subfamily 1 group I member 2 (Homo sapiens) (O75469 whole entry, looked up): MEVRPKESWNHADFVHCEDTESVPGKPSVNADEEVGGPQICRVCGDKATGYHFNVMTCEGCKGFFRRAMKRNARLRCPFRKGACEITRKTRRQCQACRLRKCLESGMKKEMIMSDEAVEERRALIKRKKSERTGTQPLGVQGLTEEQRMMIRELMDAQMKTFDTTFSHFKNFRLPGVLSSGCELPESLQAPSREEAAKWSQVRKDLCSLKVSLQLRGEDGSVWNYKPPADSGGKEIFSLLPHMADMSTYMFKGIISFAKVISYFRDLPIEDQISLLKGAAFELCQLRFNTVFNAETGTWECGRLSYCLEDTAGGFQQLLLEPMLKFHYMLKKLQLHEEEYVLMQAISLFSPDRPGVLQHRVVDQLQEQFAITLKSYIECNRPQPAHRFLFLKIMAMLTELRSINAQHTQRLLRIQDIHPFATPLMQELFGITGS
Sequence of Nuclear receptor subfamily 1 group I member 2 (Rattus norvegicus) (Q9R1A7 whole entry, looked up): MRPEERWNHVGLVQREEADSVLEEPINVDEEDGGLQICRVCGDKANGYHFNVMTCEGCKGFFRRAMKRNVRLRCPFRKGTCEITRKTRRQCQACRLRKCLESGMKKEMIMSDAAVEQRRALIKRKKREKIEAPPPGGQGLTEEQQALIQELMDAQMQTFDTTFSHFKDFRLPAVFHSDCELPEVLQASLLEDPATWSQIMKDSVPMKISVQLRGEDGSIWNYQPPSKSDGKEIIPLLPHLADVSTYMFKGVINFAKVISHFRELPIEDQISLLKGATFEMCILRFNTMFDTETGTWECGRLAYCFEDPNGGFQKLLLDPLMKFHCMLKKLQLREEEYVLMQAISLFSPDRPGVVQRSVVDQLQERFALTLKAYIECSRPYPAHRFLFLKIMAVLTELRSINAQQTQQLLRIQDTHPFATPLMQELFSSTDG

CCCCCC#CC(=O)OC
inactive: Potency [1] | Potency [2] | Potency [3] | Potency [4] | Potency [5] | Potency [6] | Potency [7] | Potency [8] | Potency [9] | Potency [10] | Potency [11] | Potency [12] | Potency [13] | Potency [14]

NCCNCCO
inactive: Potency [1] | Potency [2] | Potency [3] | Potency [4] | Potency [5] | Potency [6] | Potency [8] | outcome [15] | Potency [16] | Potency [9] | Potency [10] | Potency [11] | Potency [12] | Potency [13] | Potency [14]

CCOC(=O)c1ccc(OCCN2C[C@H](O)[C@@H](O)[C@H](O)[C@H]2CO)cc1
inactive: Potency [1] | Potency [2] | Potency [3] | Potency [4] | Potency [5] | Potency [17] | Potency [7] | Potency [8] | outcome [15] | Potency [16] | Potency [9] | Potency [10] | Potency [11] | Potency [12] | Potency [13] | Potency [14]

C1C[C@@H]2[C@H]3CC[C@H](C3)[C@@H]2C1
inactive: Potency [1] | Potency [2] | Potency [3] | Potency [4] | Potency [5] | Potency [17] | Potency [7] | Potency [8] | outcome [15] | Potency [16] | Potency [9] | Potency [10] | Potency [11] | Potency [13] | Potency [14]

O=C(CCCN1CC=C(n2c(=O)[nH]c3ccccc32)CC1)c1ccc(F)cc1
inactive: Potency [1] | Potency [2] | Potency [3] | Potency [4] | Potency [5] | Potency [17] | Potency [7] | outcome [15] | Potency [16] | Potency [10] | Potency [11] | Potency [12] | Potency [13] | max activation [18] 0.857% | Potency [19]

CC(C)C=O
inactive: Potency [1] | Potency [2] | Potency [3] | Potency [4] | Potency [5] | Potency [6] | Potency [8] | outcome [15] | Potency [16] | Potency [9] | Potency [10] | Potency [11] | Potency [13]

Cc1[nH]cnc1CN1CCc2c(c3ccccc3n2C)C1=O
inactive: Potency [1] | Potency [2] | Potency [3] | Potency [4] | Potency [5] | Potency [17] | Potency [6] | Potency [8] | Potency [10] | Potency [11] | Potency [12] | Potency [13] | Potency [14] | max activation [18] 1.25% | Potency [19] | Potency [20]

O=C(OC(=O)c1ccccc1)c1ccccc1
inactive: Potency [1] | Potency [2] | Potency [3] | Potency [4] | Potency [5] | Potency [6] | Potency [7] | Potency [8] | outcome [15] | Potency [16] | Potency [10] | Potency [11] | Potency [12] | Potency [13] | Potency [14]

CCOC(=O)/C=C/C(=O)OCC
inactive: Potency [1] | Potency [2] | Potency [3] | Potency [4] | Potency [5] | Potency [17] | Potency [7] | Potency [8] | outcome [15] | Potency [16] | Potency [9] | Potency [10] | Potency [11] | Potency [12] | Potency [13] | Potency [14]

Reference: PubChem BioAssay (Tox21)
